The list is not random: actives were taken first. Their share in the collection is about 2.4%.
POLH inh = qHTS for Inhibitors of Polymerase Eta; Potency, µM (series often up to 114 µM), for the others: at the top dose activity change, negative = inhibition, actives largely listed as inhibitors; AID 588591, 2011; recombinant Pol eta, fluorescent DNA replication assay; DNA polymerase eta (Homo sapiens), Q9Y253; 390,000 tested, 1.2% active; note: % is set by controls: 0 for no effect and ±100 for the full control effect
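Pol eta at 10 nM preincubated with compounds 15 min at room temperature; reaction started with fluorescent substrate (50 nM final) and read kinetically at 0 and 10 min.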
TDP1 block = qHTS Assay for Inhibitors of Tyrosyl-DNA Phosphodiesterase (TDP1) | Potency, µM (top dose mostly 130 µM), inactives show at the highest dose activity change, negative = inhibition, usual class: inhibitors | 350,000 tested, 0.28% active | recombinant TDP1, AlphaScreen DNA substrate cleavage; note: % is set by controls: 0 for no effect and ±100 for the full control effect; nearly all actives have a fitted effect of over 40% in size
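Tdp1 1 nM final; 15 min RT w/ cpd; substrate 15 nM, 5 min; beads 10 ug/ml, 10 min; AlphaScreen read. Neg ctrl: no enzyme.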
POLI inh = qHTS for Inhibitors of Polymerase Iota | Potency, µM (series often up to 115 µM), for the others: at the top dose activity, negative = inhibition, usual class: inhibitors | Pol iota fluorescent replication assay, 10 min | DNA polymerase iota (Homo sapiens), Q9UNA4 | AID 588590, 2011 | 390,000 tested, 1% active
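Pol iota at 10 nM preincubated 15 min with compounds at room temperature; reaction started with fluorescent substrate, 50 nM final. Fluorescence read kinetically at 0 and 10 min; buffer-only wells as negative control.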
Pol kappa inh = qHTS for Inhibitors of Polymerase Kappa | DNA polymerase kappa (Homo sapiens), Q9UBT6 | purified Pol kappa, fluorescent DNA synthesis assay, 10 min | Potency, µM (highest dose often 107 µM), inactives show at the highest dose activity, negative = inhibition, actives largely listed as inhibitors | 400,000 tested, 0.53% active | AID 588579, 2011; note: % is set by controls: 0 for no effect and ±100 for the full control effect
Target sequence (Q9UBT6 whole entry, looked up): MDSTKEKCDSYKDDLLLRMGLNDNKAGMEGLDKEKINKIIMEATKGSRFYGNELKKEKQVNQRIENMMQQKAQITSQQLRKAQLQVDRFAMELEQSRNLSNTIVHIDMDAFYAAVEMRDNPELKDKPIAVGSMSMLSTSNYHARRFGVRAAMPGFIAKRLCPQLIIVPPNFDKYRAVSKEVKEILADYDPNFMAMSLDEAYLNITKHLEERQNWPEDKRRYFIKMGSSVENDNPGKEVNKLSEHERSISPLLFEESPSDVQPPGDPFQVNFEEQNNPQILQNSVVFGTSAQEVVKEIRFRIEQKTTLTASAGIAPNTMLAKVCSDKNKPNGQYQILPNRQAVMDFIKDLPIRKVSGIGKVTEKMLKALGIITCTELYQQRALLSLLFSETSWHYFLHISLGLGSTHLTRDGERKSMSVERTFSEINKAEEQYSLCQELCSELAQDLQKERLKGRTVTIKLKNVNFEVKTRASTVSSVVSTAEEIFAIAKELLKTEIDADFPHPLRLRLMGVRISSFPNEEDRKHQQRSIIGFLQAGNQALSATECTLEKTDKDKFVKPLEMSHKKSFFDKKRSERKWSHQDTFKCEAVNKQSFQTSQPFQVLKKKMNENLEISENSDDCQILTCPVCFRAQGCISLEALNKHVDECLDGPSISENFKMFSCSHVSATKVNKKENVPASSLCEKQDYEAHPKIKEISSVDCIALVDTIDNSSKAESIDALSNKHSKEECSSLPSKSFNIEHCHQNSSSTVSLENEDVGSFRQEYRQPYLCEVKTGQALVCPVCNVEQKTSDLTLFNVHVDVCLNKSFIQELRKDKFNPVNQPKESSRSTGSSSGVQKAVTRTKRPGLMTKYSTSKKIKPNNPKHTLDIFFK
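10 nM Pol kappa was preincubated with compounds for 15 min at room temperature. Reaction started with 50 nM (final) substrate. Fluorescence read kinetically at 0 and 10 min.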
POLB inh = qHTS Assay for Inhibitors of DNA Polymerase Beta; 340,000 tested, 1.3% active; Potency, µM (series often up to 114 µM), for the others: at the highest dose activity change, negative = inhibition, most hits filed as inhibitors; AID 485314, 2010; Pol beta primer extension/strand displacement, fluorescence kinetic; note: % is set by controls: 0 for no effect and ±100 for the full control effect
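Curves were derived by four-parameter Hill fits of normalized qHTS data. The kinetic fluorescent primer-extension read was taken at 0 and 10 min after 50 nM substrate, following a 15 min room-temperature preincubation of 10 nM enzyme with compounds.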
* marks the source's active call; other numbers are inactive results; ? = inconclusive; . = not tested or not shown; [ ] = dose if it differs, or a comment. Calls come from the whole dose curve; as a rule, active = well fitted curve in the direction sought with a large enough effect; inconclusive = small, poorly fitted or top-dose-only effect, or another doubt; inactive = no such curve, though single readings can be large; an effect the other way counts as inactive or inconclusive. Potency is the fitted concentration of half-maximal effect.

SMILES	POLH inh	TDP1 block	POLI inh	Pol kappa inh	POLB inh
Nc1ccc(C(=O)N/N=C/c2cn(Cc3ccc(F)cc3)c3ccccc23)cc1	-12.3%	6.5%[56.1 µM]	8.2%	-16.3%	-28.3%
CC(CNC(=O)C1CCN(C(=O)c2cc3sccc3n2C)CC1)c1ccccc1 (centres undefined)	1.0%	-2.9%	7.9%	7.4%	20.7%
CCC1CCCCN1C(=O)Cn1nc([N+](=O)[O-])c(Cl)c1C (centres undefined)	89.1µM*	2.6%	89.1µM*	?	35.2%
CCN(Cc1ccccc1)C(=O)c1cc(-c2ccccc2)n[nH]1	-8.6%	5.6%	34.2%	-26.5%	0.6%
Cc1ccccc1NC(=O)/C(C#N)=C\c1cc(C)n(-c2ccc(C(=O)O)cc2)c1C	22.4µM*	.	-65.2%	-28.8%	?
Cc1ccc(-c2ccccc2NC(=O)CS(=O)CC(=O)Nc2ccc(C)c(Cl)c2)o1 (centres undefined)	-2.1%	.	?	-18.1%	-2.6%
O=C(COC(=O)c1cc(Cl)cc(Cl)c1)NCc1ccco1	56.2µM*	-8.5%	?	?	.
COc1ccc(C(=O)NCCN(C)C)c2nc3ccccc3cc12	?	.	79.4µM*	?	.
C=CCn1c(NC(=O)c2ccccc2Cl)c(C#N)c2nc3ccccc3nc21	31.6µM*	5.1%	?	-23.1%	-2.1%
O=[N+]([O-])c1c(NCCCO)cc(SCc2ccco2)c2nonc12	12.8%	2.7%	4.1%	-4.5%	50.1µM*
O=c1c2cc3c(cc2n(Cc2ccc(Cl)cc2)c(=O)n1Cc1nc(-c2ccccc2)no1)OCO3	-9.3%	5.6%	89.1µM*	?	-1.1%
COc1ccc(S(=O)(=O)N(CCc2ccccc2)CC(=O)Nc2cc(Cl)ccc2C)cc1	-24.2%	4.8%[12.3 µM]	89.1µM*	?	-25.9%
O=C(c1ccccc1)c1ccc2nc(N3CCN(C(=O)c4ccco4)CC3)c3nncn3c2c1	-27.1%	6.1%	79.4µM*	1.9%	12.1%
CC[n+]1c(/C=C/C=C/N(C(C)=O)c2ccccc2)sc2ccccc21	?	11.4%	?	-7.9%	-7.8%
COc1ccc(/[N+]([O-])=C/c2ccco2)cc1	89.1µM*	2.4%	?	-14.0%	.
Cc1ccc(-c2cc(C(=O)Nc3ccc(S(=O)(=O)Nc4onc(C)c4C)cc3)c3ccccc3n2)cc1	89.1µM*	7.7%	42.7%	-9.7%	?
CCOc1cc(/C=C2/C(=N)N3OC(C)=CC3=NC2=O)ccc1OC(=O)c1ccco1	-5.7%	8.0%	-1.8%	-6.7%[60.1 µM]	-6.1%
CC(=O)c1cc(-c2ccc(F)cc2)n(CCC(=O)Nc2nc3c(C)cccc3s2)c1C	-5.0%	-1.9%	-1.4%	-14.6%[60.1 µM]	-12.4%
CC(C)c1ccc(NS(=O)(=O)c2ccc3[nH]cc(C(=O)N4CCC(C(N)=O)CC4)c(=O)c3c2)cc1	17.8µM*	.	?	-8.9%	50.1µM*
O=C(COC(=O)c1cc(-c2ccc(Cl)s2)nc2ccccc12)NCc1ccco1	20µM*	2.3%	?	-10.1%	1.4%
CC(C)n1c(SCC(=O)Nc2nncs2)nnc1C1CC1	-4.8%	-4.4%	-27.6%	-20.4%	-1.6%
CCn1c(CSc2nnc3ccccn23)nc2cc(C(=O)O)ccc21	?	2.0%	-19.7%	-9.4%	?
CCCOc1ccc(/C(O)=C2/C(=O)C(=O)N(CCCN3CCOCC3)C2c2ccncc2)cc1 (centres undefined)	.	.	.	.	12.6µM*
COc1ccc2c(CC(=O)N3CCN(S(=O)(=O)c4cccs4)CC3)coc2c1	2.9%	6.1%	19.3%	-11.3%	5.1%
O=C(O)c1ccccc1NS(=O)(=O)c1cccc(-n2sc3ccccc3c2=O)c1	50.1µM*	?	25.1µM*	-34.6%	?
SMILES	POLH inh	TDP1 block	POLI inh	Pol kappa inh	POLB inh
O=C(O)CCCNc1cc(N2CCC3(CC2)OCCO3)c2noc3c2c1C(=O)c1ccccc1-3	.	4.8%	.	.	11.2µM*
Cc1ccc(-c2cc(C(=O)Nc3nccs3)c3ccccc3n2)c(C)c1	-22.6%	3.0%	4.4%	-12.7%	-2.4%
CCNc1ccc(Br)cc(C(=O)/C=C/c2c(Cl)cccc2Cl)c1=O	17.8µM*	-14.6%	4.47µM*	?	8.91µM*
CCCCNS(=O)(=O)c1cc(-c2nn(C)c(=O)c3ccccc23)ccc1C	?	.	?	?	35.5µM*
Cc1c(C(=O)NCCc2ccc(S(N)(=O)=O)cc2)sc2nc3n(c(=O)c12)CCCC3	-7.9%	0.0%	6.6%	1.4%	11.3%
Cc1cccc(NC(=O)CCCn2nc(C)c3c(C)n(-c4ccccc4)nc3c2=O)c1C	-16.8%	2.8%	?	-3.6%	43.8%
Cc1ccc(Cn2c(=O)n(-c3cc(C)cc(C)c3)c(=O)c3oc4ccccc4c32)cc1	-16.5%	0.0%	18.2%	-5.9%	14.7%
Cc1ccc2c(CC(=O)NNC(=O)c3ccccc3O)coc2c1	?	0.3%	44.7µM*	-38.9%	.
CCCN(CCC)CC(O)CN(c1ccccc1)S(=O)(=O)c1ccc(C)cc1 (centres undefined)	2.1%	2.3%	4.2%	-8.5%	-0.6%
Cc1nn(-c2ccc(F)cc2)c2nc(N)c(C#N)c(-c3ccc(O)c(O)c3)c12	?	.	72.8%	-24.6%	?
CCOC(=O)N1CCN(c2cc(NCCC(=O)O)c3c4c(onc24)-c2ccccc2C3=O)CC1	3.16µM*	12.2%	?	17.8µM*	25.1µM*
Cc1ccc(OCc2cc(=O)n3c(-c4ccccc4)csc3n2)cc1	?	3.8%	56.2µM*	?	20µM*
COc1ccc(NC(=O)c2cc(-c3ccc(C)o3)nc3ccccc23)c(OC)c1	-17.5%	.	-23.1%	-8.9%	.
Brc1cccc[n+]1CCCCCC[n+]1ccccc1Br	.	.	4.4%	7.5%	.
Oc1cc(NCCc2cccnc2)cc2cccnc12	-5.5%	6.1%	35.5µM*	-27.1%	.
O=c1c(C(c2nnnn2C2CCCCC2)N2CCCCC2)coc2ccc(Cl)cc12 (centres undefined)	-13.3%	-5.7%	8.2%	-9.1%	100µM*
COc1ccc(CCNC(=O)COC(=O)c2ccc([N+](=O)[O-])o2)cc1	?	0.0%[56.1 µM]	?	-9.1%	.
COc1ccc2[nH]c(=O)c(CN(C3CCCCC3)C(c3nnnn3Cc3ccco3)C(C)C)cc2c1 (centres undefined)	17.8µM*	0.0%	15.8µM*	?	35.5µM*
Clc1ccccc1COc1ccc(/C=N/n2cnnc2)cc1	-0.7%	79.4µM*	9.9%	-24.2%	31.6µM*
O=C(CCN1C(=O)C2CC=C(Cl)CC2C1=O)NCc1ccco1 (centres undefined)	?	2.2%	-9.2%	-2.8%	9.6%

Compound activity as filed in PubChem.
